How the values were obtained:
[1] = biological target: T1, Inhibitor of nuclear factor kappa-B kinase subunit epsilon (Homo sapiens) (UniProt Q14164); conditions: at 1 µM;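 also: reported values are averaged percent inhibition figures against human IKKε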
T1 sequence (whole entry): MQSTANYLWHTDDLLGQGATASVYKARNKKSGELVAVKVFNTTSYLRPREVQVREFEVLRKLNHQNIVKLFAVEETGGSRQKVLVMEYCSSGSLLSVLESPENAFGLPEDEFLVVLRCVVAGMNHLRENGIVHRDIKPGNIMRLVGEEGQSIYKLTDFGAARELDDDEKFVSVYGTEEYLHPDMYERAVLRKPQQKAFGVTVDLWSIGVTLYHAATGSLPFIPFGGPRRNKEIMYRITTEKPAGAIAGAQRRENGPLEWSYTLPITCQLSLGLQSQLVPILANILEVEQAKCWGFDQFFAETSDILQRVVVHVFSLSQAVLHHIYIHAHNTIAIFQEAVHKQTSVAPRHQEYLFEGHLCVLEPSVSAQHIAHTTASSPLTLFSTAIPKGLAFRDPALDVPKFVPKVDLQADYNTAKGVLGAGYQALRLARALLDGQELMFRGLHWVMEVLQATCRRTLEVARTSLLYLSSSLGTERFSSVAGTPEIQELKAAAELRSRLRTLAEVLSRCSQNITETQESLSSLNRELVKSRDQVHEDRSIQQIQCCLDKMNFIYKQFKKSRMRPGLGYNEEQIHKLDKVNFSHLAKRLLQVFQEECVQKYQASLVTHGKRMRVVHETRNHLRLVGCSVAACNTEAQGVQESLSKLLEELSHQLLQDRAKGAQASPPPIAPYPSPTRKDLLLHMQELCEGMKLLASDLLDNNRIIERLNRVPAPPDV

[2] = biological target: T2, Serine/threonine-protein kinase Nek1 (Homo sapiens) (UniProt Q96PY6); conditions: at 0.1 µM
T2 sequence (whole entry): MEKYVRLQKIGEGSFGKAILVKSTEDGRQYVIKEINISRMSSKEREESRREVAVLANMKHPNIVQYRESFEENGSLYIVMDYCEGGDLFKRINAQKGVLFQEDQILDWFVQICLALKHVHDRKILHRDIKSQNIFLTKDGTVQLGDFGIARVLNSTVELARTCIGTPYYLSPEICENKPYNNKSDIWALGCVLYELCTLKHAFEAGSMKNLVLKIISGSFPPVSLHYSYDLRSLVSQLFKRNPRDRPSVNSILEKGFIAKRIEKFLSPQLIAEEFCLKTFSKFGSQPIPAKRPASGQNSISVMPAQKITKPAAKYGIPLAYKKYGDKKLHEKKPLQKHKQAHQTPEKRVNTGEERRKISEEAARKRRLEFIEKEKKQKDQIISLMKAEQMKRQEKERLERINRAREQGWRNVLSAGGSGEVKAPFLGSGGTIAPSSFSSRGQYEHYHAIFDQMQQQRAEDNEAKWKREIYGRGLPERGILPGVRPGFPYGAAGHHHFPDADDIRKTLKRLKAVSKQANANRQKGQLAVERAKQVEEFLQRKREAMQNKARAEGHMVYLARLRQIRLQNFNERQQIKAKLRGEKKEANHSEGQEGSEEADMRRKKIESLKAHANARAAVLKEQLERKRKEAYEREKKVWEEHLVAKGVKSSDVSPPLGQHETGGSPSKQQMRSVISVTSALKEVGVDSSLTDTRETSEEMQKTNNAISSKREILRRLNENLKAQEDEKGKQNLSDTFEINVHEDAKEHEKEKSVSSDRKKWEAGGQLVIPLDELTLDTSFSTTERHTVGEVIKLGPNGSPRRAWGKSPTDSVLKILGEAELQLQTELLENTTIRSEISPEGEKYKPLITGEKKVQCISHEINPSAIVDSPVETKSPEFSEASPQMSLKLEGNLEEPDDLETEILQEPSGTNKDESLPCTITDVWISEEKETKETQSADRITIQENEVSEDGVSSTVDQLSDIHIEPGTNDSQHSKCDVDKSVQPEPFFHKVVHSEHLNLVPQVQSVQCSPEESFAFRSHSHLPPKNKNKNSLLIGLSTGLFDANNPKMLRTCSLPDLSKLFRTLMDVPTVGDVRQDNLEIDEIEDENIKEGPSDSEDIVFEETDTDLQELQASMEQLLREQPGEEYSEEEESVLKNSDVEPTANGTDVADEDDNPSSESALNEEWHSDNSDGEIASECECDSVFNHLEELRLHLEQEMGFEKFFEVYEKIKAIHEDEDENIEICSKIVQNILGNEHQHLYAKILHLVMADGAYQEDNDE

[3] = biological target: T2, Serine/threonine-protein kinase Nek1 (Homo sapiens); conditions: at 1 µM
[4] = biological target: T3, Serine/threonine-protein kinase Nek2 (Homo sapiens) (UniProt P51955); conditions: at 0.1 µM
T3 sequence (whole entry): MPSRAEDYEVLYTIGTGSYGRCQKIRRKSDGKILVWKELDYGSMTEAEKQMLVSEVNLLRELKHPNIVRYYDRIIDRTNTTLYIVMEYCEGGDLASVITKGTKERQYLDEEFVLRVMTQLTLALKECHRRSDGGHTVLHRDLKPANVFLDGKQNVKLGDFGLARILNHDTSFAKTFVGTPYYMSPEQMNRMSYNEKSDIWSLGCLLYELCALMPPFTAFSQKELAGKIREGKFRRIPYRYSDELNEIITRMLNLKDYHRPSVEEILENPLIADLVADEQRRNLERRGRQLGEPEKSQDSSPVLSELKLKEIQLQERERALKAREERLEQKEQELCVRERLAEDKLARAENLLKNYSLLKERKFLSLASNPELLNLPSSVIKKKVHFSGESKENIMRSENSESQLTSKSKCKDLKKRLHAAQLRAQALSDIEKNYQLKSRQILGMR

[5] = biological target: T3, Serine/threonine-protein kinase Nek2 (Homo sapiens); conditions: at 1 µM
[6] = biological target: Serine/threonine-protein kinase Nek6 (Homo sapiens) (UniProt Q9HC98); conditions: at 0.1 µM
Chain of Serine/threonine-protein kinase Nek6 (Homo sapiens) (Q9HC98 whole entry): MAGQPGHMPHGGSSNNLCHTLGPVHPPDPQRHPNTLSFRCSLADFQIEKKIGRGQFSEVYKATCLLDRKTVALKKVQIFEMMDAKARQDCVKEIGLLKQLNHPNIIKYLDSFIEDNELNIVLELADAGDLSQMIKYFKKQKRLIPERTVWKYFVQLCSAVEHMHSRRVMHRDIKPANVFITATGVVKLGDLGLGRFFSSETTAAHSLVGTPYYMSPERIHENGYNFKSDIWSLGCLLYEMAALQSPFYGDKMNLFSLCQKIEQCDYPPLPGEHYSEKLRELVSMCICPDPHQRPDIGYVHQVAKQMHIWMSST

[7] = biological target: Serine/threonine-protein kinase Nek6 (Homo sapiens) (UniProt Q9HC98); conditions: at 1 µM
[8] = biological target: Serine/threonine-protein kinase Nek7 (Homo sapiens) (UniProt Q8TDX7); conditions: at 0.1 µM
Chain of Serine/threonine-protein kinase Nek7 (Homo sapiens) (Q8TDX7 whole entry, looked up): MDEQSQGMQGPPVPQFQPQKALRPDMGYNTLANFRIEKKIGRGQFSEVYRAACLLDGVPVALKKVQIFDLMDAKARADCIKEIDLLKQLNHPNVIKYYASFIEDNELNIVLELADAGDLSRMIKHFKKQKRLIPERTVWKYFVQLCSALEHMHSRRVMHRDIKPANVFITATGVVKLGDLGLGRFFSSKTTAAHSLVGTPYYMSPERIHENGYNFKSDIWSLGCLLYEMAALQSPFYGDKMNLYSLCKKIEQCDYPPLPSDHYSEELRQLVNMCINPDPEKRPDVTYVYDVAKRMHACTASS

[9] = biological target: Serine/threonine-protein kinase Nek7 (Homo sapiens) (UniProt Q8TDX7); conditions: at 1 µM
[10] = biological target: T4, Serine/threonine-protein kinase Nek9 (Homo sapiens) (UniProt Q8TD19); conditions: at 0.1 µM
T4 sequence (whole entry): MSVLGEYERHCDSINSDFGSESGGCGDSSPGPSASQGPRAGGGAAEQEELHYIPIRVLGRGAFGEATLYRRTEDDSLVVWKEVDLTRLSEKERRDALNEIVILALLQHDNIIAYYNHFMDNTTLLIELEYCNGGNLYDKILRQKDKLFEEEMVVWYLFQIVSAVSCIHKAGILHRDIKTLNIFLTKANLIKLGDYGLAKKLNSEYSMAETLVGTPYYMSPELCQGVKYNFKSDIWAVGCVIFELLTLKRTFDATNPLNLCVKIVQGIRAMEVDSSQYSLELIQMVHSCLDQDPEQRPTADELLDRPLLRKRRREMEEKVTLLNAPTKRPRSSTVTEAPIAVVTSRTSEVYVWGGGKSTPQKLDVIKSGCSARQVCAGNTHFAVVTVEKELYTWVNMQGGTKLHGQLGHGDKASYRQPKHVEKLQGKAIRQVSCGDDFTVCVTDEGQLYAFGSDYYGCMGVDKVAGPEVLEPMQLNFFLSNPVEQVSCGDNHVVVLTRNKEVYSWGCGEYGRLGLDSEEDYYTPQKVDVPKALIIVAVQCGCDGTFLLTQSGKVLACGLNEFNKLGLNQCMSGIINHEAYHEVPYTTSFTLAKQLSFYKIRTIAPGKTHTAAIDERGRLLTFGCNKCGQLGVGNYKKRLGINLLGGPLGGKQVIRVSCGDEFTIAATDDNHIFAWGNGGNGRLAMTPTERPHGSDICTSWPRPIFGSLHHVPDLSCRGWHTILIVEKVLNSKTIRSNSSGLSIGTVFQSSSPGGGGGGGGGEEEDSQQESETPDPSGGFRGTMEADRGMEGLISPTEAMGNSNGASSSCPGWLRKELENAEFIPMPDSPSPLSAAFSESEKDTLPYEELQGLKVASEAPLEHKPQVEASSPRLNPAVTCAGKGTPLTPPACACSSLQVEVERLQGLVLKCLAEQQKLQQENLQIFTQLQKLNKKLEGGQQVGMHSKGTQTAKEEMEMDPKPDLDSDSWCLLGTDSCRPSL

[11] = biological target: T4, Serine/threonine-protein kinase Nek9 (Homo sapiens); conditions: at 1 µM
[12] = biological target: Serine/threonine-protein kinase PLK1 (Homo sapiens) (UniProt P53350); conditions: at 0.1 µM
Chain of Serine/threonine-protein kinase PLK1 (Homo sapiens) (P53350 whole entry): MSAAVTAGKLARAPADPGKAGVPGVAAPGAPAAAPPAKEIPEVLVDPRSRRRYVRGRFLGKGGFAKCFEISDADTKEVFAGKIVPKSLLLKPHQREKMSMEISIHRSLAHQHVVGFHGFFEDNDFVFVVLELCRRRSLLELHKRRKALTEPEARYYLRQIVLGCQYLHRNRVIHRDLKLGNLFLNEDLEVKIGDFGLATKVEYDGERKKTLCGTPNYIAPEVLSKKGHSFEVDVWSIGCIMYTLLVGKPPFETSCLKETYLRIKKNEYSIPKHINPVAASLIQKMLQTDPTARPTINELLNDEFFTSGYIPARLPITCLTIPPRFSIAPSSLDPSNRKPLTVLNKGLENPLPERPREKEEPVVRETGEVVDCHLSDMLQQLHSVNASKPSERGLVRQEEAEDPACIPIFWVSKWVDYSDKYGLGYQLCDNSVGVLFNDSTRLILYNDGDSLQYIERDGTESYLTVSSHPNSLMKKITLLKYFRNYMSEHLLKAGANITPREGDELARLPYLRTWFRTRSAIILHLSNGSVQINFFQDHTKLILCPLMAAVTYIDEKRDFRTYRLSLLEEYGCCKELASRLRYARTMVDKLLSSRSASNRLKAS

[13] = biological target: Serine/threonine-protein kinase PLK1 (Homo sapiens) (UniProt P53350); conditions: at 1 µM
[14] = biological target: T5, Dual specificity protein kinase TTK (Homo sapiens) (UniProt P33981); conditions: at 0.1 µM
T5 sequence (whole entry): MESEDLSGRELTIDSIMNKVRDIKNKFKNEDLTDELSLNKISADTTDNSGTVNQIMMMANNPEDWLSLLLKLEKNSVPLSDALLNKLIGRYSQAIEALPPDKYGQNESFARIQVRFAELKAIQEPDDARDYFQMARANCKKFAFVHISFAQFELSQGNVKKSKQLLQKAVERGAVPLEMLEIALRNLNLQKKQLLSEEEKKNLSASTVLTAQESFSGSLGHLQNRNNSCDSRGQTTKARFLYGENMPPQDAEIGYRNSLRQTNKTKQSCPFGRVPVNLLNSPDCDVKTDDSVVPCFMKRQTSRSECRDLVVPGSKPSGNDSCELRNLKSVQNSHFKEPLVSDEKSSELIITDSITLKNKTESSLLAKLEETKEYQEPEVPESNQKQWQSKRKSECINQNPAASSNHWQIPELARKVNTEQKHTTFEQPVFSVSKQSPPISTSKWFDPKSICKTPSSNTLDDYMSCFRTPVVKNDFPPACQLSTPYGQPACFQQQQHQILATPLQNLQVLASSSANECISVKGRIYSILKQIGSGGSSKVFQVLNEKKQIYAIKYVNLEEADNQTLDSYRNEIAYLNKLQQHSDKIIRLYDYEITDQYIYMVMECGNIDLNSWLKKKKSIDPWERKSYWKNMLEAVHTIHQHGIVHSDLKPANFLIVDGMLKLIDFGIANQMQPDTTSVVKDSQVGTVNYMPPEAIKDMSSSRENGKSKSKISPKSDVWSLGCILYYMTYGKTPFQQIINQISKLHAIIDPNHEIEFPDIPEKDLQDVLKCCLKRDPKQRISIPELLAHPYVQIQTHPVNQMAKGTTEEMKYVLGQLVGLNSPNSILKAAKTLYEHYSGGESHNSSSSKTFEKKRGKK

[15] = system: T6, Receptor-type tyrosine-protein kinase FLT3 (Homo sapiens), P36888 [D835Y]; conditions: at 1 µM
T6 sequence (whole entry): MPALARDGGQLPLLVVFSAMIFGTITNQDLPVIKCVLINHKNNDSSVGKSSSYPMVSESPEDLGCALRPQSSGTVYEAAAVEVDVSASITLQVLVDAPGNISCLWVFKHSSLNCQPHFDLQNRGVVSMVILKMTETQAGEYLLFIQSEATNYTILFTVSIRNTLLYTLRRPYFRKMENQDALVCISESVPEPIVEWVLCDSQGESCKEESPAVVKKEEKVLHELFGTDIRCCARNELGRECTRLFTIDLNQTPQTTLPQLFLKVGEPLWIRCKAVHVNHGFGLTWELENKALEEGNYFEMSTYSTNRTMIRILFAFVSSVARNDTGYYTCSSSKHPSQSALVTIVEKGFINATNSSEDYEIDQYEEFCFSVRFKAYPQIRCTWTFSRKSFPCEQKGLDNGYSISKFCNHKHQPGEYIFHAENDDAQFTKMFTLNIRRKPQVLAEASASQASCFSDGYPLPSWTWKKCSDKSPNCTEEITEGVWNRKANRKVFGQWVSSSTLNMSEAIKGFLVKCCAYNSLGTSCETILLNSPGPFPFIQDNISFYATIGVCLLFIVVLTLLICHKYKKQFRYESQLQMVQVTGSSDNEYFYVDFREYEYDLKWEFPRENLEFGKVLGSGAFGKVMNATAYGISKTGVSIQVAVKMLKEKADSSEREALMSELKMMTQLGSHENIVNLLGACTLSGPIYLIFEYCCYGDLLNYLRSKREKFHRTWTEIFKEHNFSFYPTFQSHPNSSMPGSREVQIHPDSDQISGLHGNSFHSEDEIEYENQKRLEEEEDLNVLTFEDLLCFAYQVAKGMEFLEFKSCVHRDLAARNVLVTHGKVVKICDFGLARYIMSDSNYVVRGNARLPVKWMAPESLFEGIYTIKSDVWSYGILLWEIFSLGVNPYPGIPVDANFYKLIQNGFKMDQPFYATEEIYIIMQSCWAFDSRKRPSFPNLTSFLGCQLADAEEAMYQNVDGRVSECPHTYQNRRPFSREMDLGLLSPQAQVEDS

[16] = biological target: Vascular endothelial growth factor receptor 3 (Homo sapiens) (UniProt P35916); conditions: at 0.1 µM
Chain of Vascular endothelial growth factor receptor 3 (Homo sapiens) (P35916 whole entry): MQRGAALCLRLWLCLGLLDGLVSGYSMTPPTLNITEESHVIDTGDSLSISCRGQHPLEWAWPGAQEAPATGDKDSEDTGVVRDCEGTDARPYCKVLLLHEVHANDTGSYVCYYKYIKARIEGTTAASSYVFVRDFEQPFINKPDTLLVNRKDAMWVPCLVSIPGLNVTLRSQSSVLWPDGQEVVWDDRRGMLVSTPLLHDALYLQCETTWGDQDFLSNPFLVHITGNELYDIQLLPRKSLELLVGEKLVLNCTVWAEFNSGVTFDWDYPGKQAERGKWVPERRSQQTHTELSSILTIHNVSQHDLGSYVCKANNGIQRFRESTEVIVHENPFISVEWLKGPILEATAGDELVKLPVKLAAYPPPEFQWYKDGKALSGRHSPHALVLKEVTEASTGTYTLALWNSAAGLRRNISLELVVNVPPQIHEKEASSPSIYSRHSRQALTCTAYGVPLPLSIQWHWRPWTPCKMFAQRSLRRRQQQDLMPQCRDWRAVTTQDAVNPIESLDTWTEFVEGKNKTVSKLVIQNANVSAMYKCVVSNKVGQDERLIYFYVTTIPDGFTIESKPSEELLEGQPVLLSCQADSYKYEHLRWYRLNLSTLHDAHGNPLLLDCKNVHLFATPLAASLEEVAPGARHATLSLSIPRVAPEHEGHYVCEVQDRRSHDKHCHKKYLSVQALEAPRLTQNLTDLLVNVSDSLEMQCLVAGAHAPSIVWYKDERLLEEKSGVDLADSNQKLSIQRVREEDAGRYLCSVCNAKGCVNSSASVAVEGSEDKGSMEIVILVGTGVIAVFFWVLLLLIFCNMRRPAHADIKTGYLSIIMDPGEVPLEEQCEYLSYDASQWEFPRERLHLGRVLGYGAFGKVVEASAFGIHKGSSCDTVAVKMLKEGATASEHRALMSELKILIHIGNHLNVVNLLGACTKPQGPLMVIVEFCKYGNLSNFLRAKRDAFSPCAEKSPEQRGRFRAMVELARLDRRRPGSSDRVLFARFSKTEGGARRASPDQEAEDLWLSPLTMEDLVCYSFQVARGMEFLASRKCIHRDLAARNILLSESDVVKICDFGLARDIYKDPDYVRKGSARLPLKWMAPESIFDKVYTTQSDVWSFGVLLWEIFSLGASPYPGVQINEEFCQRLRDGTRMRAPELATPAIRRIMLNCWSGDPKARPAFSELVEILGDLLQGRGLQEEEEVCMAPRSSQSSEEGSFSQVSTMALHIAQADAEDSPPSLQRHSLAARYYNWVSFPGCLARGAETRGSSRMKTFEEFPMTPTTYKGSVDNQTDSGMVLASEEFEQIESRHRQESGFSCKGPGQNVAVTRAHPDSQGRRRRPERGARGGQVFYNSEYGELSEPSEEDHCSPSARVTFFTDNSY

[17] = biological target: Vascular endothelial growth factor receptor 3 (Homo sapiens) (UniProt P35916); conditions: at 1 µM
[18] = biological target: Macrophage colony-stimulating factor 1 receptor (Homo sapiens) (UniProt P07333); conditions: at 0.1 µM
Chain of Macrophage colony-stimulating factor 1 receptor (Homo sapiens) (P07333 whole entry): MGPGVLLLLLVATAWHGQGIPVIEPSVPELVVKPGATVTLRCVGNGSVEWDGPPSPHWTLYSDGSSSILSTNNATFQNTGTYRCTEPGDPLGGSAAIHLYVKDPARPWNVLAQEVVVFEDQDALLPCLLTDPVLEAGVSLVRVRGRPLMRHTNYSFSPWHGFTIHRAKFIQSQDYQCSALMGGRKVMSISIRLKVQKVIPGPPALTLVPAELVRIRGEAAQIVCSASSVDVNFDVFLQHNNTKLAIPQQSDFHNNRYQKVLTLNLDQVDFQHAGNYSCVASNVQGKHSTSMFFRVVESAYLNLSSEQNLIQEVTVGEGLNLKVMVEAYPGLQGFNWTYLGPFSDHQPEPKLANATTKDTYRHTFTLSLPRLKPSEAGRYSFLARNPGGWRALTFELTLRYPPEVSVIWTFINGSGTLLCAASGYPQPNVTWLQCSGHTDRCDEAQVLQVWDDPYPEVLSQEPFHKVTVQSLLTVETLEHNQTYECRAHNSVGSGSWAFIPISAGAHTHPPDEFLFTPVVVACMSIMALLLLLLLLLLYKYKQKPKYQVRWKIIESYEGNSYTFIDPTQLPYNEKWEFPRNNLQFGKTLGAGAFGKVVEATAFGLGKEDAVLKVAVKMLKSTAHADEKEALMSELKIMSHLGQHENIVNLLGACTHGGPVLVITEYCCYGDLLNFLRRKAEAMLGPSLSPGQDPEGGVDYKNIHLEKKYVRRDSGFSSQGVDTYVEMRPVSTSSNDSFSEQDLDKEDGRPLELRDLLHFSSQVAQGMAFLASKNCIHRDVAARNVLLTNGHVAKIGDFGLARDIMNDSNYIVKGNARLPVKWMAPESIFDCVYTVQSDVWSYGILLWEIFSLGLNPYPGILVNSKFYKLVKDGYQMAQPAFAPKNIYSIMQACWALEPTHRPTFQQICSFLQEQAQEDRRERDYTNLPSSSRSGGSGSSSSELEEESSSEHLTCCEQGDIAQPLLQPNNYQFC

[19] = biological target: Macrophage colony-stimulating factor 1 receptor (Homo sapiens) (UniProt P07333); conditions: at 1 µM
[20] = biological target: Tyrosine-protein kinase Fyn (Homo sapiens) (UniProt P06241); conditions: at 0.1 µM
Chain of Tyrosine-protein kinase Fyn (Homo sapiens) (P06241 2-537 limits assumed): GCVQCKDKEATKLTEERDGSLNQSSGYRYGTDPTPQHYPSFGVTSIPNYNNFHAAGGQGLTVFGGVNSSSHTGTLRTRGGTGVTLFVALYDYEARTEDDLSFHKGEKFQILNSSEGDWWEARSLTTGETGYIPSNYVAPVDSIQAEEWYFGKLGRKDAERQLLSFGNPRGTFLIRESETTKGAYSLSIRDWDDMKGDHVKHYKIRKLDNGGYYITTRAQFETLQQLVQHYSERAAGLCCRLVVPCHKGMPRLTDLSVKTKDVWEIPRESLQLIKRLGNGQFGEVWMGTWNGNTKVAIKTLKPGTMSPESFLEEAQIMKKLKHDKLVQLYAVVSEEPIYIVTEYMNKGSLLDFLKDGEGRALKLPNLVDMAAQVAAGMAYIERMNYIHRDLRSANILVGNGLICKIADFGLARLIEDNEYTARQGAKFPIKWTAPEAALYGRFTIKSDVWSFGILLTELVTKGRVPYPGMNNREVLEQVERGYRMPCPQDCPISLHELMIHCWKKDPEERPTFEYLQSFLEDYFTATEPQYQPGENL

| Structure (SMILES) | inhibition [1] [%] | inhibition [2] [%] | inhibition [3] [%] | inhibition [4] [%] | inhibition [5] [%] | inhibition [6] [%] | inhibition [7] [%] | inhibition [8] [%] | inhibition [9] [%] | inhibition [10] [%] | inhibition [11] [%] | inhibition [12] [%] | inhibition [13] [%] | inhibition [14] [%] | inhibition [15] [%] | inhibition [16] [%] | inhibition [17] [%] | inhibition [18] [%] | inhibition [19] [%] | inhibition [20] [%] |
| --- | --- | --- | --- | --- | --- | --- | --- | --- | --- | --- | --- | --- | --- | --- | --- | --- | --- | --- | --- | --- |
| O=C(O[C@H]1CN[C@H](C#Cc2cc3ncnc(Nc4ccc(Cc5ccccc5)cc4)c3s2)C1)N1CCOCC1 | 3.15 | 1.41 | 1.96 | 2.89 | 4.01 | 1.71 | 1.61 | 2.18 | 2.21 | 4.6 | 7.49 | 1.59 | 1.47 | 3.54 | -0.77 | -2.62 | 4.62 | -3.48 | 3.66 | -0.06 |
| COC(=O)Nc1nc2ccc(S(=O)(=O)c3ccc(NC(=O)Nc4cc(C(F)(F)F)ccc4F)cc3)cc2[nH]1 | 4.2 | 2.08 | 1.85 | 3.76 | 4.26 | 4.42 | -3.58 | 2.46 | 2.19 | 2.21 | 7.16 | 3.83 | 2.15 | 5.04 | 7.26 | 0.23 | 0.36 | -1.07 | 2.06 | 1.02 |

Source: ChEMBL document CHEMBL1961873, “Compounds: GSK PKIS; Assays: Nanosyn kinase panel” (2012)
